NPC1 promoter act: qHTS Assay for NPC1 Promoter Activators; Huh7 NPC1 promoter luciferase reporter, 24 h; Potency, µM (series often up to 9.22 µM), without a hit: at the highest dose activation, hits mostly activators; 320,000 compounds, 2.4% hits; AID 485313, 2010; also: % of control where 0% means no effect; nearly all actives have a fitted effect of over 60% in size
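Readout is luciferase luminescence, reflecting NPC1 promoter activation in stably transfected Huh7 cells after 24 h compound exposure at 37 °C in reduced-serum medium with 10% FBS.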
SMN2 splice up: qHTS Assay for Enhancers of SMN2 Splice Variant Expression; HEK293 SMN2-luciferase splicing reporter, luminescence, 30-36 h; Potency, µM (titrated, usually from 46.1 µM), for inactives: at the top dose activity change, positive = activation, usual class: activators; 210,000 compounds, 2.8% hits; also: % of control where 0% means no effect; nearly all actives have a fitted effect of over 55% in size
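HEK293 cells carry an SMN2 minigene-luciferase reporter in which exon 7 inclusion puts luciferase in frame. Cells were seeded at 2000 cells/well, attached for 10-12 hours, then exposed to compounds for 30-36 hours at 37C before ONE-Glo luminescence.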
Rab9 promoter act: qHTS Assay for Rab9 Promoter Activators | Potency, µM (doses to about 9.22 µM), for inactives: at the top dose activation, negative = inhibition, most hits filed as activators | AID 485297, 2010 | 320,000 compounds, 2.8% hits | Huh7 Rab9 promoter-luciferase reporter, luminescence, 24 h; also: % of control where 0% means no effect; nearly all actives have a fitted effect of over 60% in size
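Huh7 cells stably carrying Rab9 promoter–luciferase reporter, plated 1500 cells/well, compound added after 2 h and incubated 24 h at 37 °C; luciferase luminescence then read after 10 min with detection reagent.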
FLuc counter: qHTS profiling assay for firefly luciferase inhibitor/activator using purifed enzyme and Km concentrations of substrates (counterscreen for miR-21 project); Luciferin 4-monooxygenase (Photinus pyralis), P08659; 360,000 compounds, 6.9% hits; purified FLuc, Km substrates, luminescence inhibition; AID 588342, 2011; Potency, µM (series often up to 57.5 µM), for the others: top-dose activity change, negative = inhibition, actives largely listed as inhibitors;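 also: plate controls were vehicle for no effect and reference inhibitor for full effect; nearly all actives have a fitted effect of over 55% in size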
Target sequence (P08659 whole entry, looked up): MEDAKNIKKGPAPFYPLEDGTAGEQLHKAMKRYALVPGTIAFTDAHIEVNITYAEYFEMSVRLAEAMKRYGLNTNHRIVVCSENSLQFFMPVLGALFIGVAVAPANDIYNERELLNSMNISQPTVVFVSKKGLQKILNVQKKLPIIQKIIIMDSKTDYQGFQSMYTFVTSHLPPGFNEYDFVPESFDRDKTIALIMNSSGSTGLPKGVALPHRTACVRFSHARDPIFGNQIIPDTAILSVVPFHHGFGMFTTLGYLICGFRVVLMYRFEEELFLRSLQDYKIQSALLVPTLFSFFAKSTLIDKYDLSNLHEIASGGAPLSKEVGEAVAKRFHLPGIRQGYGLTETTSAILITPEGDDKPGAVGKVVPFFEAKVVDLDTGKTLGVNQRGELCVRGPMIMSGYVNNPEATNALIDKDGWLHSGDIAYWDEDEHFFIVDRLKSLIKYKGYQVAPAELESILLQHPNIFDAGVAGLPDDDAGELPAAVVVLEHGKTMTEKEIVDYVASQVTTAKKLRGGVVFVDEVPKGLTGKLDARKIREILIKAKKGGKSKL
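Purified P. pyralis luciferase, 10 nM final, with Km-level 10 uM D-luciferin and 10 uM ATP in 50 mM Tris acetate pH 7.5, 10 mM Mg acetate, 0.01% Tween-20, 0.05% BSA; 6-point qHTS titration about 60 µM downward; luminescence read.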
ELG1 genotoxic: qHTS screen for small molecules that induce genotoxicity in human embryonic kidney (HEK293T) cells expressing luciferase-tagged ELG1; 330,000 compounds, 1.3% hits; Potency, µM (highest dose often 46 µM), for inactives: at the top dose activity change, positive = activation, actives largely listed as activators; HEK293T ELG1-luciferase reporter, luminescence, 16 h; AID 504466, 2011; also: % of control where 0% means no effect; nearly all actives have a fitted effect of over 60% in size
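Quantitative HTS format in 1536-well plates. HEK293T ELG1-luciferase reporter cells receive test compound and are incubated 16 hr at 37 °C, 5% CO2; ONE-Glo added, 30 min room temperature, then luminescence read.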
Luc counter: Counterscreen for Luciferase (Kinase-Glo TM) Inhibition. Kinase-Glo luciferase, ATP luminescence, 8 min. Potency, µM (highest dose often 38.3 µM), inactives show at the highest dose activity change, negative = inhibition, most hits filed as inhibitors. Luciferin 4-monooxygenase (Photuris pensylvanica), Q27757. AID 1379, 2008. 200,000 compounds, 0.28% hits; also: % is scaled to controls: 0 for no effect and ±100 for the full control effect; nearly all actives have a fitted effect of over 60% in size
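Substrate mix (final 50 mM imidazole pH 7.2, 50 mM KCl, 7 mM MgCl2, 10 uM ATP, 0.01% Tween 20, 0.05% BSA) plus pin-tool compound, then Kinase-Glo detection mix; 8 min ambient, luminescence read.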
* hit, by the source's call; [ ] = dose if it differs, or a comment. Shown are actives, neighbours in structure and some others; about 7.4% of the full set was active somewhere. Calls follow the shape of the dose curve; as a rule, active = well fitted curve in the direction sought with a large enough effect; inconclusive = small, poorly fitted or top-dose-only effect, or another doubt; inactive = no such curve, though single readings can be large; an effect the other way counts as inactive or inconclusive. Potency is read from the fitted curve at half-maximal effect.

Screening CCOc1ccc(NC(=O)CC2C(=O)N(c3ccccc3)C(=O)N2Cc2cccc(OC)c2)cc1 (stereo not given) returned FLuc counter -18%.
Screening COc1ccc(NC(=O)c2ccc3c(SCC(=O)O)c4c(nc3c2)CCCC4)cc1Cl returned NPC1 promoter act -2%, SMN2 splice up 2%, Rab9 promoter act -1%, FLuc counter inconclusive, ELG1 genotoxic 0% and Luc counter -3%.
O=C(Cc1ccc(-c2ccccc2)cc1)NCCS(=O)(=O)N1CCN(c2ccccc2)CC1 was read as FLuc counter -6%.
For COc1cccc(Cn2c(=O)cc(C)c3c(C)nn(-c4ccc(C)cc4)c32)c1 the results were FLuc counter 2%.
Screening O=C(Nc1ccc(F)cc1)c1cccc(C(=O)Nc2ccc(F)cc2)c1 returned NPC1 promoter act 4%, Rab9 promoter act 7%, FLuc counter -1% and ELG1 genotoxic 10%.
Screening CCc1ccc(NC(=O)C2CCCN2S(=O)(=O)c2ccc3c(c2)CCCC(=O)N3)cc1 (stereo not given) returned FLuc counter -1%.
Screening Fc1cc(F)c2nc(Nc3nc4cc5c(cc4s3)OCO5)sc2c1 returned NPC1 promoter act inconclusive, SMN2 splice up 18µM*, Rab9 promoter act inconclusive, FLuc counter inconclusive, ELG1 genotoxic inconclusive and Luc counter 0%.
For COc1ccc(-c2cc(C(=O)NCc3cccs3)no2)cc1 the results were NPC1 promoter act 2.5µM*, Rab9 promoter act 4.5µM*, FLuc counter inconclusive and ELG1 genotoxic inconclusive.
O=[N+]([O-])c1ccc(CSc2nc3ccccc3o2)cc1 was read as NPC1 promoter act 0.63µM*, SMN2 splice up 7.9µM*, Rab9 promoter act 0.89µM*, FLuc counter 2.4µM*, ELG1 genotoxic inconclusive and Luc counter -2%.
O=C(CN1C(=O)c2cccc([N+](=O)[O-])c2C1=O)OCC(=O)N1CCCCC1 was read as NPC1 promoter act 8%, Rab9 promoter act 21%, FLuc counter 8.5µM* and ELG1 genotoxic -3%.
COC(=O)c1ccc2c(c1)SC1=C(CCCC1=O)N2 was read as NPC1 promoter act 20%, SMN2 splice up -18%, Rab9 promoter act -2%[1.84 µM], FLuc counter 19µM*, ELG1 genotoxic 21µM* and Luc counter -3%.
Screening Cc1ccc(SCCc2cc[n+](CC(=O)c3ccccc3)cc2)cc1 returned NPC1 promoter act 29%, Rab9 promoter act inconclusive, FLuc counter 19µM*, ELG1 genotoxic inconclusive and Luc counter 0%.
`Cc1c(C#N)c(O)n(C)c(=O)c1N=Nc1ccc(S(N)(=O)=O)cc1` gave NPC1 promoter act 17%, SMN2 splice up -31%, Rab9 promoter act 20%, FLuc counter inconclusive, ELG1 genotoxic 12% and Luc counter 3%.
For Cc1ccc(S(=O)(=O)CCc2nc3ccccc3[nH]2)cc1 the results were NPC1 promoter act -3%, SMN2 splice up -19%, Rab9 promoter act 0%, FLuc counter 2%, ELG1 genotoxic -1% and Luc counter -1%.
`Nc1nc(N)nc(-c2ccc(Cl)cc2)n1` gave NPC1 promoter act inconclusive, SMN2 splice up 25%, Rab9 promoter act inconclusive, FLuc counter 15µM*, ELG1 genotoxic inconclusive and Luc counter 4%.
Screening O=C(COC(=O)CCOc1ccccc1)Nc1ccc(Cl)cn1 returned NPC1 promoter act -2%, SMN2 splice up 32%, Rab9 promoter act 2%, FLuc counter -2%, ELG1 genotoxic 0% and Luc counter 3%.
For O=C(NCCC1=CCCCC1)c1ccc(CN2CCOCC2)cc1 the results were NPC1 promoter act 2.8µM*, SMN2 splice up 13µM*, Rab9 promoter act 1.4µM*, FLuc counter 24µM*, ELG1 genotoxic inconclusive and Luc counter -4%.

Source: PubChem BioAssay (National Center for Advancing Translational Sciences (NCATS))
